The record followed here is the supplement of paper PMC6555819.

Holding throughout (test): PBM binding z-score (relative to random genomic background probes); higher = stronger binding; sequences stand for … in GC…GCGATTGACAGCGTAGAATGAAGG
The test system of experiment [1] is FXR:RXRa (NR concentration 270 nM, RXRa partner concentration 90 nM). Put shortly:
(§1)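 Probes were double-stranded and carried 34-nt variable regions with direct-repeat seeds, single-nucleotide variants, half-site ablations and random human genomic background sequences, printed on custom Agilent 4×180K protein-binding microarrays. Arrays were incubated 1 h with ligand-free nuclear receptor dimers in PBS pH 7.4, 2% milk, 0.02% Triton X-100, 1 mM DTT, 0.2 mg/mL BSA and 0.4 mg/ml salmon testes DNA. Antibodies against each partner (one per run) detected binding, and scanned fluorescence was regression-normalized. Binding z-scores use the random background probes as reference.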

In experiment [2] the test system is LXRa:RXRa (NR concentration 270 nM, RXRa partner concentration 90 nM). Put shortly: as §1
Experiment [3] relates to LXRa homodimer (NR concentration 270 nM). Put shortly: as §1
For experiment [4], the system named is LXRb:RXRa (NR concentration 270 nM, RXRa partner concentration 90 nM). Put shortly:
as §1

In experiment [5] the test system is LXRb homodimer (NR concentration 270 nM). Put shortly: as §1
In experiment [6] the test system is PPARa:RXRa (NR concentration 270 nM, RXRa partner concentration 90 nM). Put shortly: as §1
Experiment [7] has as its system PPARg:RXRa (NR concentration 180 nM, RXRa partner concentration 90 nM). Put shortly:
as §1

Experiment [8] deals with PPARg:RXRa 270nM:90nM, anti-RXR (NR concentration 270 nM, RXRa partner concentration 90 nM). A digest of the protocol: as §1
The test system of experiment [9] is PPARg:RXRa 30nM:10nM, anti-RXR (NR concentration 30 nM, RXRa partner concentration 10 nM). Put shortly:
as §1

In experiment [10] the test system is PPARg:RXRa 90nM:30nM, anti-RXR (NR concentration 90 nM, RXRa partner concentration 30 nM). Put shortly: as §1
Experiment [11] concerns PPARg:RXRa DBDmut IVT, anti-RXR (DBD mutation: RXRa K156A/R161A, NR concentration 270 nM, RXRa partner concentration 90 nM). Put shortly:
as §1

The subject of experiment [12] is PPARg:RXRa IVT, anti-PPARg (NR concentration 270 nM, RXRa partner concentration 90 nM). A digest of the protocol:
as §1

The subject of experiment [13] is PPARg DBDmut:RXRa IVT, anti-PPARg (DBD mutation: PPARg1 K132A/R137A, NR concentration 270 nM, RXRa partner concentration 90 nM). Put shortly: as §1
In experiment [14] the test system is PPARg DBDmut IVT, anti-PPARg (DBD mutation: PPARg1 K132A/R137A, NR concentration 270 nM). Put shortly: as §1
The subject of experiment [15] is PPARg homodimer (NR concentration 180 nM). Put shortly: as §1
For experiment [16], the system named is PXR:RXRa (NR concentration 270 nM, RXRa partner concentration 90 nM). Put shortly: as §1
Experiment [17] deals with PXR homodimer (NR concentration 270 nM). A digest of the protocol: as §1
In experiment [18] the test system is RARa:RXR (NR concentration 270 nM, RXRa partner concentration 90 nM). A digest of the protocol: as §1
Experiment [19] has as its system RARa homodimer (NR concentration 270 nM). Put shortly: as §1
Experiment [20] relates to RARb:RXRa (NR concentration 270 nM, RXRa partner concentration 90 nM). A digest of the protocol:
as §1

Turning to TCTTGTAGATCAGGCAGGTTAAGAAAGCCTGAGT, the PBM binding z-score is 0.09 in experiment [1]; 0.00615 in experiment [2]; -0.308 in [3]; 0.209 in [4]; -0.455 in experiment [5]; 0.43 in experiment [6]. The PBM binding z-score in experiment [7] was -0.505; in experiment [8] it was 0.864; in experiment [9], 2.52; in [10], 1.62; in experiment [11], 1.29; in [12], -0.151. Also, the PBM binding z-score in experiment [13] is 0.127; in experiment [14], -0.335; in experiment [15], -0.356; in experiment [16], 0.175; in experiment [17] it was -0.218; in experiment [18] it was 0.0754. Besides, the values for the PBM binding z-score in [19] and in [20] were 0.0377 and 0.0689, respectively.

Take CCTAGCAGGCCAGAGTCACTCAAGCATTTCGCTT: the PBM binding z-score in experiment [1] is -0.525; in [2], -0.329; in experiment [3], -0.444; in [4], -0.519; in [5], -1.47; in [6] it was -0.299. The PBM binding z-score in experiment [7] was -0.117; in experiment [8] it was -0.25; in [9], -0.904; in [10] it was -0.753; in experiment [11] it was 0.697; in experiment [12] it was -0.158. For the same sequence, the PBM binding z-score was -1.34 in experiment [13]; -1.29 in [14]; 0.134 in experiment [15]; -0.712 in [16]; -0.709 in experiment [17]; -0.507 in [18]. In addition, the values for the PBM binding z-score in experiment [19] and in experiment [20] were -0.47 and -0.0457, respectively.

Take AGTCAAAGTTCTGGACGAGGTAACGTAAAGCACG: the PBM binding z-score in experiment [1] is -0.243; in [2] it was -0.501; in experiment [3] it was -0.429; in [4], -0.322; in [5], -0.689; in [6], 0.00286. The PBM binding z-score in [7] is 0.557; in [8], 0.0282; in [9] it was -0.285; in [10], 0.00624; in experiment [11], -0.983; in [12], 0.272. Moreover, the PBM binding z-score in [13] was 0.288; in experiment [14] it was 0.0438; in [15] it was -0.146; in [16], -0.238; in experiment [17], -0.479; in [18], 0.0945. Also, the results for the PBM binding z-score in [19] and in experiment [20] were 0.0553 and 0.168, respectively.

With TTTAGTTGGTCACGGAGGTCACACACGACGGGTA, the PBM binding z-score is 3.66 in [1]; 3.83 in [2]; 3.02 in experiment [3]; 3.45 in [4]; 1.48 in experiment [5]; 4.21 in experiment [6]. Further, the PBM binding z-score was 4.64 in [7]; 4.76 in experiment [8]; 2.06 in [9]; 3.63 in experiment [10]; 3.69 in [11]; 5.36 in experiment [12]. The PBM binding z-score in experiment [13] worked out at 1.78; in experiment [14] it was 1.9; in experiment [15], 3.37; in [16] it was 4.93; in experiment [17], 1.92; in [18] it was 4.96. In addition, the PBM binding z-score in [19] stood at 2.05; in experiment [20], 4.08.

In the case of CCTATTAGTTGACCATAAGGGCATCCGAAGCTCG, the PBM binding z-score was determined as 0.924 in experiment [1]; 0.501 in [2]; 0.549 in experiment [3]; 0.384 in experiment [4]; 0.423 in experiment [5]; 0.26 in experiment [6]. The PBM binding z-score in [7] is 0.493; in [8] it was 0.533; in [9], -0.0651; in experiment [10], 0.145; in [11] it was 0.225; in [12] it was 0.238. In addition, the PBM binding z-score was found to be 0.764 in experiment [13]; 0.611 in experiment [14]; 0.73 in experiment [15]; 0.903 in [16]; 1 in [17]; 0.903 in experiment [18]. Also, the PBM binding z-score in experiment [19] came to 1.97; in [20], 1.37.

In the case of ATCGAAAGGTCGAAGCTGAGTATACCCACCCGAA, the PBM binding z-score was found to be 4.55 in [1]; 3.6 in [2]; 0.403 in experiment [3]; 2.6 in experiment [4]; 0.738 in experiment [5]; 4.28 in experiment [6]. Further, the PBM binding z-score in experiment [7] is 2.17; in [8], 2.92; in experiment [9] it was 0.67; in experiment [10] it was 1.94; in experiment [11], 0.112; in [12] it was 1.14. Moreover, the PBM binding z-score in experiment [13] is 0.883; in [14] it was -0.0386; in experiment [15] it was 1.49; in experiment [16] it was 2.27; in [17] it was 0.151; in experiment [18] it was 3.14. Also, the PBM binding z-score stood at 0.371 in experiment [19] and 3.63 in experiment [20].

As for ATCTCTAGGTAAAGATGGTTCAGTGAATGCAAAT, the PBM binding z-score in experiment [1] is -0.0028; in experiment [2], 0.987; in [3], 0.171; in [4], 0.3; in [5], 0.169; in experiment [6], 0.594. For the same sequence, the PBM binding z-score worked out at 0.37 in [7]; 0.607 in experiment [8]; 0.44 in [9]; 0.679 in experiment [10]; 1.87 in experiment [11]; 1.65 in experiment [12]. The PBM binding z-score in [13] is 0.333; in [14], 0.863; in experiment [15] it was 0.000234; in experiment [16] it was 0.269; in experiment [17], 0.428; in experiment [18] it was 0.492. Also, the results for the PBM binding z-score in [19] and in [20] were 0.88 and -0.00416, respectively.
